Compound activity deposited in PubChem BioAssay by several laboratories.
An excerpt weighted towards active compounds, which were near 0.5% of everything screened.
E coli growth-1: inhibitors of Escherichia coli growth; OD600 absorbance (no concentration beside the values); AID 1053175; 330,000 compounds, 0.21% hits; OD600, 23 h; stronger effect = lower value;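 active = OD600 absorbance below the run mean of sample wells minus 3.6 SD, in any replicate, cut at about 0.56 in these data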
phage Ecoli inh: E. coli growth loss with phage present; growth absorbance; inhibition, % at 11.9 µM; 360,000 compounds, 0.26% hits; in the data active = inhibition above about 11%
E coli growth-2: counter-screen for AddAB inhibitors: E. coli growth inhibition; 330,000 compounds, 0.27% hits; AID 449728; inhibition, % at 11.9 µM; E. coli V3065 growth, OD600 absorbance, 18 h;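 active = inhibition above the campaign's mean inhibition across all tested compounds plus 3 SD, cut at about 9.9% in these data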;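 note: uninfected addAB+ strain grown without phage in ampicillin broth; 0% = DMSO wells and 100% = ciprofloxacin 0.95 µg/ml wells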
AddAB inh: less growth of phage-infected E. coli with AddAB; AID 435030; E. coli expressing H. pylori AddAB, absorbance growth; inhibition, % at 11.9 µM; 330,000 compounds, 0.29% hits; in the data active = inhibition above about 12%;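 note: 0% = vehicle wells of infected cells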
Tat export inh: blocks Tat-dependent protein export in E. coli; E. coli MC4100 TorA-mCherry Tat export, fluorescence; inhibition, % at 10 µM; 340,000 compounds, 0.036% hits;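 active = mean replicate inhibition at least 50% and at least half of replicates individually reaching 50%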;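 note: exported cargo escapes ClpAP degradation while cytoplasmic cargo is degraded and loses fluorescence; 0% = median of neutral control wells and 100% = median of NaSCN control wells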
AddAB confirm: confirmation screen: growth loss of phage-infected E. coli expressing H. pylori AddAB; shares compounds with AddAB inh; E. coli V3065 expressing H. pylori AddAB, T4 phage, OD; T4 phage with gene 2 nonsense mutations; inhibition, % at 11.9 µM; 880 compounds, 64% hits;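 active = mean inhibition above a set limit taken from the earlier primary screen, cut at about 13% in these data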;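 note: higher means less bacterial growth since AddAB block lets phage replicate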
RecBCD counter: AddAB counter-screen: growth loss of RecBCD+ E. coli infected with mutant T4 phage. shares compounds with AddAB inh. E. coli V66 + mutant T4 phage, OD growth. AID 488955. inhibition, % at 11.9 µM. 880 compounds, 73% hits;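 active = mean inhibition above the mean of solvent-only control wells plus 3 SD, cut at about 4% in these data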;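 note: optical density read after an 18 h incubation at 37 °C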
bact viab count: reduces bacterial viability, AddAB inhibitor counter-screen | AID 488956 | absorbance (AddAB counterscreen) | 880 compounds, 35% hits | shares compounds with AddAB inh | inhibition, % at 11.9 µM; in the data active = inhibition above about 25%
RecBCD conf: confirmation: growth loss of phage-infected RecBCD+ E. coli (RecBCD inhibitor screen); shares compounds with phage Ecoli inh; E. coli V66 + T4 2- phage, growth OD; inhibition, % at 11.9 µM; 890 compounds, 45% hits; AID 651982;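 active = mean inhibition over triplicates exceeding the hit threshold derived in the original primary screen, cut at about 11% in these data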
Ecoli viability: counter-screen for RecBCD inhibitors: inhibitors of bacterial viability. shares compounds with phage Ecoli inh. E. coli viability, absorbance (OD) growth. inhibition, % at 11.9 µM. 890 compounds, 29% hits; in the data active = inhibition above about 20%;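 note: E. coli strain V66 grown with compound alone and no phage infection; 0% = bacteria with DMSO vehicle only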
AddAB phage OD: growth loss of phage-infected AddAB E. coli, RecBCD counter-screen. 890 compounds, 45% hits. E. coli expressing H. pylori AddAB + T4 phage, OD growth; gene 2 mutant T4, recBCD-deleted host. inhibition, % at 11.9 µM. shares compounds with phage Ecoli inh;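 active = mean inhibition above the solvent-only control wells' mean plus 3 SD, cut at about 22% in these data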;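 note: higher means less bacterial growth from phage killing when AddAB is blocked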
* hit, by the source's call; / = no result given; + = active, no number.

SMILES	E coli growth-1	phage Ecoli inh	E coli growth-2	AddAB inh	Tat export inh	AddAB confirm	RecBCD counter	bact viab count	RecBCD conf	Ecoli viability	AddAB phage OD
O=[N+]([O-])c1ccc(C=NNS(=O)(=O)c2ccc(Cl)cc2)o1	0.502	/	/	/	/	/	/	/	/	/	/
COC(=O)[C@]1(Cc2ccccc2)NC(c2ccc(-c3ccc(OC)cc3)cc2)C2C(=O)N(C)C(=O)C21 (stereo partly drawn)	0.723	/	/	/	/	/	/	/	/	/	/
CC(=O)Nc1ccc(C=NNC(=O)CCN2CCN(c3ccccc3)CC2)cc1	0.674	/	/	/	/	/	/	/	/	/	/
O=C(NNC(=O)c1ccccc1O)c1ccc(Cl)c(S(=O)(=O)N2CCc3ccccc32)c1	0.666	15.9*	14.1*	19.1*	-3.8	1.4	8.3*	-0.2	4.2	7.2	8.5
C[C@H]1O[C@@H](n2cc(F)c(=O)[nH]c2=O)[C@H](O)[C@@H]1O	/	32.3*	42.3*	36.1*	6.4	41.5*	25.1*	38.3*	46.6*	30.8*	52.9*
O=C(Nc1ccc(N2CCCC2)c(Cl)c1)c1ccc([N+](=O)[O-])o1	0.621	8.1	/	/	-21.8	/	/	/	/	/	/
C=CCN=c1scc(-c2ccco2)n1/N=C/c1ccc(O)c(O)c1O	/	10.9*	6.6	5.9	11.4	/	/	/	6.0	7.1	3.0
CC(=O)OC(COc1c2ccoc2cc2oc(=O)ccc12)C(C)(C)O (stereo not drawn)	0.646	/	/	/	/	/	/	/	/	/	/
O=C(Nc1cccnc1)c1ccc([N+](=O)[O-])s1	0.07*	16.9*	69.4*	99.4*	-3.9	99.9*	18.2*	47.2*	7.7	10.9	86.1*
O=C(NNc1cc(Br)c(O)c(Br)c1)c1ccccc1	0.523	78.0*	96.7*	101.5*	-9.0	96.6*	49.8*	96.7*	39.3*	50.4*	101.1*
Cc1cc(NS(=O)(=O)c2ccc(N)cc2)no1	/	16.4*	10.2*	12.5*	/	18.1*	9.4*	23.9	7.9	2.9	26.5*
CNC(=S)N1CCN(c2c(F)cc3c(=O)c(C(=O)O)cn(C4CC4)c3c2OC)CC1C (stereo not drawn)	0.045*	99.7*	99.1*	100.7*	73.5*	100.2*	101.2*	99.4*	101.4*	102.9*	102.5*
O=c1cc(-c2ccccc2)cc(-c2ccccc2)n1O	0.435*	18.9*	21.1*	17.5*	8.6	11.2	14.9*	13.7	10.3	13.7	10.0
CC(C)C(=O)NC(c1ccco1)c1ccc2cccnc2c1O (stereo not drawn)	/	21.1*	15.4*	16.1*	-11.2	5.6	14.7*	4.8	4.5	8.4	16.6
COc1ccc(C(=O)NC(=S)NNC(=O)c2ccccc2O)cc1	0.699	12.2*	18.3*	14.7*	-1.2	18.7*	23.0*	22.8	12.2*	16.4	22.4*
O=C(CC1CC=CCC(NC(=O)OCC2c3ccccc3-c3ccccc32)C(=O)OCC(Cc2ccccc2)NC1=O)NC(CO)Cc1ccccc1 (stereo not drawn)	0.718	/	/	/	/	/	/	/	/	/	/
COc1ccc(C2C=CCN(C(=O)CC(C)(C)C)CC(=O)N2Cc2ccc(F)cc2)cc1 (stereo not drawn)	0.675	/	/	/	/	/	/	/	/	/	/
NS(=O)(=O)c1ccc(N=Nc2c(O)ccc3ccccc23)cc1	0.686	1.6	1.4	1.7	-0.9	/	/	/	/	/	/
OCCN1CCN(CC(O)COc2ccc(C34CC5CC(CC(C5)C3)C4)cc2)CC1 (stereo not drawn)	/	2.4	-2.3	-1.4	4.9	/	/	/	/	/	/
On1ccccc1=S	/	+	75.6*	+	141.8*	+	+	98.0*	+	105.1*	+
CC(C)(C)C1C=C(C(=O)N2CCN(Cc3ccc4c(c3)OCO4)CC2)OC(OCc2ccc(CO)cc2)C1 (stereo not drawn)	0.671	/	/	/	/	/	/	/	/	/	/
CCCC1CC(C(=O)NC(C(C)O)C2OC(SC)C(O)C(O)C2O)N(C)C1 (stereo not drawn)	0.649	/	/	/	/	/	/	/	/	/	/
Nc1nc(=O)n(C2CCC(CO)O2)cc1F (stereo not drawn)	/	11.3*	/	/	/	/	/	/	9.9	4.9	31.0*
O=C(O)CC(Cc1ccc(Cl)cc1)C(=O)Nc1ccc([N+](=O)[O-])cc1 (stereo not drawn)	0.692	4.5	0.0	2.0	4.8	/	/	/	/	/	/
O=C(NN1C(=O)c2ccccc2NC1c1ccc([N+](=O)[O-])o1)c1ccc(Br)cc1 (stereo not drawn)	0.687	4.9	1.9	3.1	-1.6	/	/	/	/	/	/
SMILES	E coli growth-1	phage Ecoli inh	E coli growth-2	AddAB inh	Tat export inh	AddAB confirm	RecBCD counter	bact viab count	RecBCD conf	Ecoli viability	AddAB phage OD
Nc1ncc(-c2ccc([N+](=O)[O-])cc2)cn1	/	37.5*	37.9*	39.0*	-2.8	44.1*	36.8*	47.5*	35.2*	40.7*	51.0*
Oc1c(C(Nc2nc3ccccc3s2)c2ccco2)ccc2cccnc12 (stereo not drawn)	0.661	14.5*	21.2*	19.3*	-7.2	13.6*	13.3*	12.4	8.4	9.2	16.1
CCCC=C(CCC)C(NC(=O)Cc1ccccc1)c1ccc(C(=O)OC)cc1 (stereo not drawn)	0.711	/	/	/	/	/	/	/	/	/	/
C[n+]1ccccc1/C=C1\Sc2ccccc2N1CCO	0.66	2.0	0.2	2.5	-2.9	/	/	/	/	/	/
Cc1ccc(C(=O)Sc2cccccc2=O)cc1	0.145*	61.5*	51.8*	51.4*	82.5*	63.9*	61.3*	60.8*	77.9*	81.0*	89.0*
O=C(NCc1ccccc1)c1sc(=S)n2c1[nH]c(=O)c1ccccc12	0.72	14.6*	-2.0	3.8	-4.2	/	/	/	-1.8	-2.3	-10.2
CCOC(=O)C1C2COc3ccccc3C2N2C(=O)c3cc(F)ccc3NC(=O)[C@@]12C (stereo partly drawn)	0.683	/	/	/	/	/	/	/	/	/	/
O=[N+]([O-])c1ccc(-c2cnc(NO)nc2)cc1	0.591	30.7*	30.8*	32.9*	-3.2	42.4*	30.2*	39.8*	30.8*	35.9*	44.9*
O=c1[nH]cnc2c1ncn2C1CCC(CO)O1 (stereo not drawn)	/	87.4*	/	/	/	/	/	/	73.9*	90.3*	97.7*
O=C(Nc1ccc(Cl)cc1)Nc1cc([N+](=O)[O-])ccc1F	0.601	3.5	1.3	3.0	-10.9	/	/	/	/	/	/
CN1CCN(C(c2ccc(F)cc2)c2ccc3cccnc3c2O)CC1 (stereo not drawn)	0.687	/	/	/	1.5	/	/	/	/	/	/
Cc1ccc(C)c(S(=O)(=O)N2CCN(Cc3ccc(O)c4ncccc34)CC2)c1	0.659	17.1*	15.8*	17.4*	1.3	12.6*	15.0*	10.1	8.2	13.0	19.4
